Gli-Sufu block: antagonists of Gli-Sufu signaling | Sufu-KO-LIGHT fibroblasts, Gli luciferase reporter luminescence | inhibition, % at 5 µM | 340,000 compounds, 0.74% hits;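 active means inhibition above about 55%, limit read from the data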;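 further: 0% = DMSO-treated cells and 100% = wells with medium but no cells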
COUP-TFII inh: blocks human COUP-TFII nuclear receptor; P24468; HEK293T NGFI-A luciferase reporter, luminescence; inhibition, % at 8.6 µM; 370,000 compounds, 0.7% hits;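 active means inhibition above a per-plate cutoff, mean inhibition of test wells between control levels plus 3 SD, cut at about 38% in these data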;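 further: cells cotransfected with COUP-TFII expression vector driving the NGFI-A reporter; 0% = median of COUP-TF2 test wells and 100% = reporter-only cells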
NCOA1 inh: inhibits human SRC1 coactivator | HEK293 GAL4-SRC1 luciferase reporter, luminescence | Q15788 | inhibition, % at 3.6 µM | 360,000 compounds, 0.12% hits;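 active means inhibition above the campaign mean plus 3 SD, with each screening campaign given its own cutoff, cut at about 60% in these data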;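 further: 0% = DMSO treated cells and 100% = gossypol at 36 µM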
NR5A2 inv ag: suppresses constitutive activity of human LRH-1; HEK293T StAR-luciferase reporter, LRH-1 transfected, 24 h; 360,000 compounds, 0.13% hits; inhibition, % at 3.6 µM; O00482;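 active means inhibition above the mean inhibition of all tested compounds plus 3 SD, cut at about 73% in these data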;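 further: 0% = DMSO wells and 100% = reporter-only cells lacking LRH-1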
SRC3 inh: inhibitors of human steroid receptor coactivator 3 (SRC3) | HEK293 GAL4-SRC3 luciferase reporter, luminescence | Q9Y6Q9 | 360,000 compounds, 0.17% hits | inhibition, % at 3.6 µM;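 active means inhibition above a per-campaign cutoff, the mean of all compounds plus 3 SD, cut at about 60% in these data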;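 further: 0% = DMSO-treated cells and 100% = gossypol-treated cells at 36 µM; higher means less SRC3-driven luciferase light from the GAL4 reporter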
Target sequence (Q9Y6Q9 whole entry, looked up, the tested form may be a part): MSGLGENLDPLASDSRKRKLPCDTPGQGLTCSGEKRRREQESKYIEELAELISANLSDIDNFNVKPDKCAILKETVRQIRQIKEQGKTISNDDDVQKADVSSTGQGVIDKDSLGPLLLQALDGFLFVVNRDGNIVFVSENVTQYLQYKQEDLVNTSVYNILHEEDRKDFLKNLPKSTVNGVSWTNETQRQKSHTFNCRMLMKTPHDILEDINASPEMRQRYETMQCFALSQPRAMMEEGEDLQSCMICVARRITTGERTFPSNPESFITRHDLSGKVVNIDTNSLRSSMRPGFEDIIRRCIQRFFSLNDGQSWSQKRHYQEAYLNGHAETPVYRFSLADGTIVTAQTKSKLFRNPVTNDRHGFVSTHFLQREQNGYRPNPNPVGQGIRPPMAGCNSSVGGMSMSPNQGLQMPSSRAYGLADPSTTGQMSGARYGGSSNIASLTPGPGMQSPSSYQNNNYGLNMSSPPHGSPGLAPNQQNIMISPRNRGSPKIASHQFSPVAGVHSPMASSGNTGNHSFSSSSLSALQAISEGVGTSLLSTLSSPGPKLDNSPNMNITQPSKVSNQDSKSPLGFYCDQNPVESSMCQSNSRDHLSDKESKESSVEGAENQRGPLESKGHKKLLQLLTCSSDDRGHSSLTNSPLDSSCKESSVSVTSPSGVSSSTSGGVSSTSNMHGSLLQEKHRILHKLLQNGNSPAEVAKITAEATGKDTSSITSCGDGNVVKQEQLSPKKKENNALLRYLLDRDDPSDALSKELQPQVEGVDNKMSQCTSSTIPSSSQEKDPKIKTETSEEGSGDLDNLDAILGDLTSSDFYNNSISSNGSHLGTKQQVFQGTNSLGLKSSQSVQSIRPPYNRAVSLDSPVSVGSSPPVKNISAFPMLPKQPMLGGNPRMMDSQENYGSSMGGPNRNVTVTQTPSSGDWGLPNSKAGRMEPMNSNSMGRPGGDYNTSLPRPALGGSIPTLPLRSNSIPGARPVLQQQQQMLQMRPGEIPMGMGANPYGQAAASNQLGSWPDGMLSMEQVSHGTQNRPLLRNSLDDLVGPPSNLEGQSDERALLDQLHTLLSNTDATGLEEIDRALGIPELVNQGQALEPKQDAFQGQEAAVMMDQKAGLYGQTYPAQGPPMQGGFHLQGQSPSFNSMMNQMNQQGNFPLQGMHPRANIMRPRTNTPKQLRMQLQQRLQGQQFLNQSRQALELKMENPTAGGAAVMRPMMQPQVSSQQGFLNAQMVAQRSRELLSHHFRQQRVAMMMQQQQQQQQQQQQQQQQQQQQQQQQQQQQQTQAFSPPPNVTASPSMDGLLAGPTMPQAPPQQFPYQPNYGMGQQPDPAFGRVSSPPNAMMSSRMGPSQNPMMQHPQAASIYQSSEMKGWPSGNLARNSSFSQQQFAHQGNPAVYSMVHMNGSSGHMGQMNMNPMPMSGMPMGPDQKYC
NCOA2 inhibitor: human SRC2 (NCOA2) inhibition | Q15596 | HEK293 GAL4-SRC2 luciferase reporter, luminescence | inhibition, % at 9 µM | 370,000 compounds, 0.17% hits | AID 651957;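 active means inhibition above the mean inhibition of all tested compounds plus 3 SD, set per campaign, cut at about 52% in these data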;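 further: 0% = DMSO treated cells and 100% = cells given Gossypol at 36 µM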
Gli-Sufu confirm: Gli-SUFU antagonism confirmation, single concentration; 2,500 compounds, 40% hits; Sufu-KO-LIGHT cells, Gli luciferase reporter, luminescence; shares compounds with Gli-Sufu block; inhibition, % at 5 µM;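 active means mean inhibition at 5 µM reaching about 45%, limit read from the data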;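 further: plate controls were DMSO-treated cells for no effect and wells lacking cells for full effect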
SufuKO cytotox: cytotoxicity counter-screen for Gli-SUFU antagonists | shares compounds with Gli-Sufu block | Sufu-KO-LIGHT cells cytotoxicity, ATP luminescence | cytotoxicity, % at 5 µM | 2,500 compounds, 32% hits | AID 651994;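 active means mean cytotoxicity at 5 µM above about 25%, limit read from the data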;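 further: cells exposed to compound overnight for roughly 16 to 18 hours; plate controls were DMSO wells with cells for no effect and medium without cells for full effect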
Wnt3a counter: counter-screen for Gli-SUFU antagonists: Wnt3a reporter inhibition; 2,500 compounds, 20% hits; AID 651995; shares compounds with Gli-Sufu block; inhibition, % at 6.25 µM; Wnt-LIGHT cells, Wnt3a-driven luciferase reporter, luminescence;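 active means mean inhibition above about 25%, limit read from the data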
VP16 Luc counter: VP16 inhibition counter-screen for COUP-TFII | inhibition, % at 8.5 µM | 2,500 compounds, 25% hits | HEK293 Gal4-VP16 luciferase reporter, luminescence | shares compounds with COUP-TFII inh; in the data active means inhibition above about 13%
COUP-TFII conf: confirmation of human COUP-TFII (NR2F2) inhibitors | HEK293 NGFI-A luciferase reporter, luminescence | shares compounds with COUP-TFII inh | inhibition, % at 8.5 µM | 2,500 compounds, 45% hits;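 active means mean inhibition over three repeats above a set limit taken from the earlier primary screen, cut at about 38% in these data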;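 further: 100% = cells given the luciferase reporter alone without the COUP-TF2 vector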
* = called active by the depositor; / = no result shown; ! = repeats disagree. A selection: hits, their analogues and other compounds. The true share with any hit is near 1.3%.

SMILES | Gli-Sufu block | COUP-TFII inh | NCOA1 inh | NR5A2 inv ag | SRC3 inh | NCOA2 inhibitor | VP16 Luc counter | COUP-TFII conf | others
CCCNS(=O)(=O)c1ccc(OCC(=O)N2CCN(Cc3ccc4c(c3)OCO4)CC2)c(C)c1 | 48 | 46* | 14 | 31 | 13 | 26 | 1 | 21
COC1=C(C)C(=O)C2=C(C1=O)C(CO)N1C(C#N)C3CC4C(C1C2N1CCOC41)N3C (stereo unspecified) | 10 | 1 | 76* | 63 | 83* | 56* | / | /
C[C@H]1CCC/C=C/[C@@H]2C[C@H](O)C[C@H]2[C@H](O)/C=C/C(=O)O1 | 89* | 50* | 23 | 90* | 68*! | 26 | 10 | 33
CCOP(=O)(OCC)C(O)c1cccc([N+](=O)[O-])c1 (stereo unspecified) | 58* | 7 | -14 | -8 | -4 | -8 | / | / | Gli-Sufu confirm=12;SufuKO cytotox=25*;Wnt3a counter=-34
CC[C@@H](O)C[C@H]1CCC[C@@]2(C[C@@H]3OC(=O)/C=C/[C@@](C)(O)[C@@H](O)[C@H](C)[C@@H](O)[C@H](OC4CCC(N(C)C)C(C)O4)[C@@H](O)[C@](C)(O)CCCCC/C=C/[C@@H]4CC(C)(C)O[C@@]4(O)C[C@H](O2)[C@H]3C)O1 (stereo partly specified) | 89* | 80* | 69* | 92* | 73* | -17 | 3 | 73* | Gli-Sufu confirm=89*;SufuKO cytotox=20;Wnt3a counter=22
C[C@@H]1O[C@@H](O[C@@H]2C=C3CCC4C(CC[C@]5(C)[C@@H](c6ccc(=O)oc6)CC[C@]45O)[C@@]3(C)CC2)[C@H](O)[C@H](O)[C@H]1O (stereo partly specified) | 1 | 81* | 90* | 103* | 93* | 71* | 56* | 82*
O=C(c1ccc(Cl)cc1)C1CCCN(Cc2cccc3ncccc23)C1 (stereo unspecified) | 25 | 41* | 4 | -2 | 17 | 33 | 12 | 45*
C[n+]1c(-c2ccccc2)sc2ccccc21 | 0 | 15 | 10 | 13 | -8 | 5 | / | /
N#Cc1ccc2nc(-c3ccc(CN4CCC(n5c(=O)[nH]c6cc(Cl)ccc65)CC4)cc3)c(-c3ccccc3)nc2c1 | / | -7 | / | / | / | -11 | / | /
O=C(NC1CCCCC1)N1Cc2ccc(Br)cc2-n2nncc2C1 | / | -8 | / | / | / | -11 | / | /
CC(C)NC1(c2ccccc2)CCCCC1 | / | 9 | / | / | / | 28 | / | /
COC(=O)C1C(c2ccc(F)cc2)CC2CCC1N2C (stereo unspecified) | / | 6 | / | / | / | 4 | / | /
O=C(c1ccc(C(F)(F)F)cc1)C1CCCN(Cc2ccncc2)C1 (stereo unspecified) | 56* | 46* | -6 | 21 | 20 | 22 | 7 | 18 | Gli-Sufu confirm=38;SufuKO cytotox=21;Wnt3a counter=-5
Cc1ncc(CN2CCCC(C(=O)c3ccc(C(C)(C)C)cc3)C2)s1 (stereo unspecified) | 53 | 19 | 0 | -11 | -14 | -3 | / | / | Gli-Sufu confirm=14;SufuKO cytotox=24;Wnt3a counter=-90
C[C@@H]1CC[C@H]2[C@@H](C)C(=O)O[C@@H]3O[C@@]4(C)CC[C@@H]1[C@]32OO4 | 15 | 2 | 6 | 23 | -2 | 9 | / | /
CSc1ncc(Br)c(N2CC2)n1 | -1 | 0 | -13 | -4 | -4 | -16 | / | /
CCn1nc(-c2cccs2)nc2c(=O)n(C)c(=O)nc1-2 | / | / | 53 | 6 | 59 | / | / | /
C1=C(c2c[nH]c3ccccc23)CCN(Cc2ccccc2)C1 | 55* | 37 | -2 | -4 | 18 | -9 | / | / | Gli-Sufu confirm=20;SufuKO cytotox=20;Wnt3a counter=-50
CCC(C)n1c(O)c(C=NCc2cccnc2)c(=O)[nH]c1=S (stereo unspecified) | 6 | 10 | 4 | 5 | 6 | -36 | / | /
CC(=O)c1cn(Cc2ccccc2C#N)c2ccccc12 | 59* | 47* | 6 | 45 | 28 | 27 | 2 | 53* | Gli-Sufu confirm=63*;SufuKO cytotox=18;Wnt3a counter=34*
CC(=O)OC1C(O)C(C)OC(OC2C(OC(=O)C3CCC4C(C3)OC3(CC(OC(=O)/C=C/c5ccccc5)C(C)CO3)C43CO3)OC(C)C(O)C2OC(C)=O)C1O (stereo unspecified) | 90* | 91* | 96* | 99* | 95* | 72* | 23* | 87*
CC(C)(C)c1cc([N+](=O)[O-])cc(C(C)(C)C)c1O | 51 | 21 | / | / | / | -11 | / | / | Gli-Sufu confirm=77*;SufuKO cytotox=42*;Wnt3a counter=72*
COc1cc(O)c2c(c1)/C=C/C[C@H](O)[C@H](O)[C@@H](O)/C=C/C[C@H](C)OC2=O | / | -3 | / | / | / | 10 | / | /
O=C1CN=C(c2ccc[nH]2)c2cc(Cl)ccc2N1 | 15 | 3 | 53 | 40 | 51 | 53* | / | /
N=c1c2c(n(Cc3ccc(Cl)cc3Cl)c3c1CCC3)CCCC2 | 9 | / | 49 | 82* | 43 | / | / | /
SMILES | Gli-Sufu block | COUP-TFII inh | NCOA1 inh | NR5A2 inv ag | SRC3 inh | NCOA2 inhibitor | VP16 Luc counter | COUP-TFII conf | others
CC1=CC2OC3CC4OC(=O)C=CC=CC(C(C)O)OCC(O)C(C)CC(=O)OCC2(CC1O)C4(C)C31CO1 (stereo unspecified) | 90* | 90* | 95* | 99* | 94* | 71* | 23* | 93*
N#CCC[C@H]1CC[C@]2(CCCN(Cc3ccccn3)C2)O1 | / | -6 | / | / | / | -4 | / | /
O=C(CN1C(=O)[C@@H](Cc2ccccc2)N=C(c2ccccc2)c2ccccc21)NC1CCCCC1 | / | 12 | / | / | / | -30 | / | /
c1ccc2c(c1)[IH]c1ccccc1-2 | 86* | 59* | 19 | 67 | 19 | -97 | / | /
Cc1nccc2c1[nH]c1ccc(Br)cc12 | 1 | -2 | 17 | -1 | 29 | 15 | / | /
O=C(c1ccc(Cl)cc1)C1CCCN(Cc2cccc3cccnc23)C1 (stereo unspecified) | 7 | 9 | 6 | 15 | 30 | 24 | / | /
Cc1cc(-c2ccccc2)cc(-c2ccccc2)[n+]1CCc1ccccc1 | 92* | 38* | 39 | 63 | 57 | 17 | 15* | 26 | Gli-Sufu confirm=92*;SufuKO cytotox=48*;Wnt3a counter=73*
